Data reported in PubChem BioAssay AID1159580 (chemical genetic matrix, 2015).
The whole screen tested about 5,500 compounds, of which about 2,000 (36%) were called active. Inconclusive results (about 18%) are left out. Cut-off read from the data, not from the text of the source: active = normalized growth mostly below about 0.91 (no sharp cut-off); inconclusive = no clear call, values can overlap the other calls; inactive = mostly above about 0.92. Some of the results follow.

Assay: chemical genetic growth profiling, strain panel (AID 1159580);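 note: tested at 20 µM; growth read once vehicle control cultures reached saturation at 30 °C; 1 = growth at the plate median or of vehicle wells; lower values mean less growth of the strain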
Conditions: S. cerevisiae deletion strains, growth OD

Measured: normalized growth

CC(=O)Oc1cccc(C(=O)O)c1OC(C)=O
inactive: locus YAL013W, strain DEP1, active compounds read low 1.01 | locus YBR021W, strain FUR4, active compounds read low 0.987 | locus YBR229C, strain ROT2, active compounds read low 1 | locus YCL029C, strain bik1, active compounds read low 1 | locus YDL035C, strain GPR1, active compounds read low 1.03 | locus YDL074C, strain BRE1, active compounds read low 1.01 | locus YDL101C, strain DUN1, active compounds read low 1.01 | locus YDL134C, strain PPH21, active compounds read low 1.01 | locus YDL185W, strain tfp1, active compounds read low 1.02 | locus YDL192W, strain arf1, active compounds read low 1.02 | locus YDR101C, strain arx1, active compounds read low 0.985 | locus YDR162C, strain NBP2, active compounds read low 1.02 | locus YDR318W, strain mcm21, active compounds read low 1.01 | locus YDR388W, active compounds read low 1.01 | locus YDR502C, strain sam2, active compounds read low 1 | locus YEL061C, strain CIN8, active compounds read low 1.01 | locus YER110C, active compounds read low 1.02 | locus YER155C, strain BEM2, active compounds read low 1 | locus YER167W, strain BCK2, active compounds read low 1.01 | locus YGL078C, strain dbp3, active compounds read low 1.01 | locus YGL086W, strain mad1, active compounds read low 0.997 | locus YGL248W, strain PDE1, active compounds read low 1.01 | locus YGR078C, strain PAC10, active compounds read low 1.01 | locus YGR135W, strain pre9, active compounds read low 1.04 | locus YGR252W, strain gcn5, active compounds read low 1 | locus YHR030C, strain SLT2, active compounds read low 1.01 | locus YHR079C, strain IRE1 (second series), active compounds read low 1.01 | locus YHR094C, strain hxt1, active compounds read low 1.01 | locus YHR129C, strain ARP1, active compounds read low 1.01 | locus YHR200W, strain rpn10, active compounds read low 1.02 | locus YIL066C, strain RNR3, active compounds read low 1.01 | locus YIL073C, strain SPO22, active compounds read low 1.05 | locus YIL125W, strain kgd1, active compounds read low 1.01 | locus YIR030C, strain dcg1, active compounds read low 1.01 | locus YJL095W, strain BCK1, active compounds read low 1.01 | locus YJL134W, strain LCB3, active compounds read low 1 | locus YJL168C, strain set2, active compounds read low 1.02 | locus YJL187C, strain SWE1 (second series), active compounds read low 1.01 | locus YJR043C, strain POL32, active compounds read low 1.01 | locus YJR075W, strain HOC1, active compounds read low 1.03 | locus YKL009W, strain mrt4, active compounds read low 1.03 | locus YKL068W, active compounds read low 1.01 | locus YKL085W, strain MDH1 (second series), active compounds read low 1.07 | locus YKL085W, strain MDH1, active compounds read low 1.07 | locus YKL190W, strain CNB1, active compounds read low 1.01 | locus YKR001C, strain vps1, active compounds read low 1.01 | locus YLR039C, strain RIC1, active compounds read low 1.02 | locus YLR058C, strain SHM2, active compounds read low 1.01 | locus YLR102C, strain apc9, active compounds read low 1.01 | locus YLR262C, strain YPT6, active compounds read low 1.02 | locus YLR268W, strain sec22, active compounds read low 1 | locus YLR330W, strain CHS5, active compounds read low 1.01 | locus YLR342W, strain FKS1 (second series), active compounds read low 1.04 | locus YLR371W, strain rom2, active compounds read low 1 | locus YLR418C, strain cdc73, active compounds read low 1.01 | locus YML016C, strain PPZ1, active compounds read low 1.01 | locus YML032C, strain rad52, active compounds read low 1.02 | locus YML124C, strain tub3, active compounds read low 1.02 | locus YMR078C, strain ctf18, active compounds read low 1.02 | locus YMR223W, strain ubp8, active compounds read low 1.04 | locus YMR307W, strain GAS1, active compounds read low 1.07 | locus YNL067W, strain RPL9B, active compounds read low 1.01 | locus YNL153C, strain GIM3, active compounds read low 0.997 | locus YNL233W, strain BNI4, active compounds read low 1 | locus YNL250W, strain rad50, active compounds read low 1.04 | locus YNL271C, strain bni1, active compounds read low 1.01 | locus YNL298W, strain CLA4, active compounds read low 1.02 | locus YNL307C, strain MCK1, active compounds read low 1.02 | locus YNL322C, strain KRE1, active compounds read low 1.01 | locus YNR052C, strain pop2, active compounds read low 1.01 | locus YOL006C, strain TOP1, active compounds read low 1.06 | locus YOL147C, strain pex11, active compounds read low 1.01 | locus YOR061W, strain CKA2, active compounds read low 1.01 | locus YOR069W, strain VPS5, active compounds read low 1.01 | locus YOR136W, strain idh2, active compounds read low 1.01 | locus YOR144C, strain elg1, active compounds read low 1.01 | locus YOR184W, strain ser1, active compounds read low 1.02 | locus YOR316C, strain cot1, active compounds read low 1.01 | locus YPR119W, strain clb2, active compounds read low 1.01 | locus YPR141C, strain kar3, active compounds read low 1 | locus YPR163C, strain tif3, active compounds read low 1.01 | locus YPR167C, strain met16, active compounds read low 1.01 | strain wtn01, active compounds read low 1.01
